Pf growth 48h = Primary qHTS for delayed death inhibitors of the malarial parasite plastid, 48 hour incubation | P. falciparum luciferase growth in erythrocytes, 48 h | Potency, µM (series often up to 28.7 µM), without a hit: at the highest dose activity change, negative = inhibition, hits mostly inhibitors | hit rate 5.9% among 310,000; also: potency is read from the fitted curve at half-maximal effect; % is scaled to controls: 0 for no effect and ±100 for the full control effect
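Compounds are pin-transferred into medium, infected erythrocytes (2% hematocrit, 0.1% parasitemia final) are added, and plates sit one parasite generation at 37 C in 5% CO2. Detection reagent is then added and luminescence measured.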
CHX counter = Cycloheximide Counterscreen for Small Molecule Inhibitors of Shiga Toxin | hit rate 12% among 300,000 | max response, % | cell reporter, cycloheximide protein synthesis inhibition counterscreen | AID 2314, 2010; in the data active = max response mostly above about 13%, no sharp cut-off; inactive = mostly below about 14%; also: read at 38.3 µM for the half of the compounds with a filed dose; 0% is about no effect
Shiga toxin inh = A qHTS for Small Molecule Inhibitors of Shiga Toxin; inhibition, % at 38.7 µM; AID 2315, 2010; hit rate 9.2% among 290,000; Vero cells, Shiga toxin protein synthesis inhibition reporter; in the data active = inhibition mostly above about 28%, no sharp cut-off; inactive = mostly below about 43%; also: 0% is about no effect
Pf growth 96h = Primary qHTS for delayed death inhibitors of the malarial parasite plastid, 96 hour incubation; P. falciparum luciferase reporter growth, 96 h; Potency, µM (titrated, usually from 28.7 µM), for the others: top-dose activity change, negative = inhibition, most hits filed as inhibitors; hit rate 6.9% among 320,000; AID 504834, 2011; also: potency is read from the fitted curve at half-maximal effect; % is scaled to controls: 0 for no effect and ±100 for the full control effect
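Two parasite generations (96 h, 37 C, 5% CO2) of compound exposure in infected erythrocytes (0.05% parasitemia, 2% hematocrit). Luciferase-reporter P. falciparum; decreased luminescence indicates inhibited growth, aimed at apicoplast-acting delayed death.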
HCV inhibitor = qHTS Assay for Inhibitors of Hepatitis C Virus (HCV); Huh7.5.1 HCVcc-Cre infection, luciferase reporter, 44 h; Potency, µM (titrated, usually from 41.8 µM), for the others: at the top dose activity change, negative = inhibition, usual class: inhibitors; hit rate 3.4% among 340,000; also: potency is read from the fitted curve at half-maximal effect; % is scaled to controls: 0 for no effect and ±100 for the full control effect
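Whole-lifecycle infectious HCVcc-Cre system; cells 1,000/well, compound then virus (~0.5 moi) added 4 h after plating, 44 h culture. Luciferase read 15 sec following 15 min substrate incubation, room temp.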
HCMV antiviral = qHTS Assay for inhibitors of the human cytomegalovirus (HCMV) | HFF cells, HCMV-luciferase reporter, 72 h; hits give low values | activity change, negative = inhibition, % at 57.5 µM | hit rate 4.5% among 410,000 | AID 1259415, 2018; in the data active = activity change below about -60%; inconclusive = no clear call, values can overlap the other calls; inactive = above about -39%; also: % is scaled to controls: 0 for no effect and ±100 for the full control effect
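After 16 h attachment at 37C, HFF cells received test compound and HCMV-luciferase (1 PFU/cell); reporter luminescence read 72 h later, data normalized against buffer-only and known inhibitor Salinomycin.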
An asterisk follows results filed as active; ? = inconclusive; · = no result given; + = active, no number; [ ] = another dose, or the depositor's remark. Rows were chosen to be rich in hits. Some 21% of all compounds tested hit in one or more screens of this group. Unless noted, calls follow the shape of the dose curve; as a rule, active = well fitted inhibition curve with a large enough effect; inconclusive = small, poorly fitted or top-dose-only effect, or another doubt; inactive = no such curve, though single readings can be large or run the other way.

SMILES	Pf growth 48h	CHX counter	Shiga toxin inh	Pf growth 96h	HCV inhibitor	HCMV antiviral
Cc1nc2nc(SCc3ccccc3)nn2c(C)c1C	11%	·	·	42%	-2%	27
CCOC(=O)CSC1=Nc2ccccc2C2=NC(CC(=O)NCc3cccs3)C(=O)N12 (stereo not drawn)	10µM*	-1	-9	?	-18%	-15
COc1cc(CNCCc2ccc(S(N)(=O)=O)cc2)ccc1OCC(=O)NC(C)(C)C	-17%	1	-3	13µM*	17%	-14
COC(=O)c1cc2c(s1)-c1ccccc1CC2	47%	62*	+	13%	?	27
O=C1c2ccccc2CN1CCNS(=O)(=O)c1ccc(Cl)cc1	?	-4	1	·	15%	65
Cc1ccc(S/C=C\C(=O)c2ccccc2)cc1	·	44*	79*	-25%	?	-26
COc1ccc(C2CC(=O)N(c3ccccc3)C3=C2C(=O)CCC3)cc1 (stereo not drawn)	-5%	8	-18	0%	28%	1
O=C(NCc1ccccc1)c1cc2ccc(O)cc2oc1=O	38%	21*	42*	-10%	18%	128
CC1=C[C@@H](O)CC(C)(C)[C@@H]1/C=C/C(C)=C/C=C/C(C)=C/C=C/C=C(C)/C=C/C=C(C)/C=C/C1=C(C)C[C@H](O)CC1(C)C	?	·	·	4.3µM*	·	·
CCOc1ccc(CCNC(=O)C2CCCN(S(=O)(=O)c3c(C)n[nH]c3C)C2)cc1OCC (stereo not drawn)	8.3µM*	6	-3	4%	?	45
Cc1ccc(-c2cc(NC(=O)c3ccccc3)on2)cc1	3%[0.00184 µM]	23*	94*	43%	-9%	21
Cc1ccc(Nc2nc(N)c([N+](=O)[O-])c(NCc3ccccc3)n2)cc1	?	-2	25	?	-41%	?
CCOC(=O)C(NC(=O)c1ccccc1Cl)(Nc1sc2c(c1C(N)=O)CCC2)C(F)(F)F (stereo not drawn)	?	-2	-25	4.1µM*	-3%	-30
CNC(=O)CN1C(=O)COc2ccc(S(=O)(=O)N3CCC(C)CC3)cc21	·	·	·	·	·	-3
N#Cc1ccccc1OCC(=O)OCC(=O)NC1CC1	-3%	·	·	-5%	13%	-5
CCC(C)NC(=O)c1cc(-c2ccccc2O)on1 (stereo not drawn)	·	52*	84*	?	6%	41
O=C(CCc1nnc(COc2ccccc2)o1)NCc1ccccc1	29%	11	24	?	17%	-14
COc1ccc(C2=NC(c3ccccc3)=Nc3ccc(C)cc3N2)cc1	·	·	·	·	·	-15
COC(=O)[C@H]1[C@H](CO)[C@H]2Cn3c(cccc3=O)[C@@H]1N2CC1CCCCC1	·	·	·	·	·	-13
Cc1nn(CC(C)C)c(Cl)c1C(=O)N(c1ccc(Cl)cc1F)S(C)(=O)=O	35%	-2	17	38%	-17%	-2
CN(C)c1ccc(CNC(=O)c2cccc(NC(=O)N3CCSc4ncccc43)c2)cc1	·	·	·	·	·	-6
CC(=O)Nc1ccc(NC(=O)Nc2ccc3c(c2)N(C)C(=O)CS3)cc1	?	7	8	-20%	-15%	0
Cc1ccc(-c2cn3cccnc3n2)cc1NC(=O)Nc1ccc(F)cc1	·	·	·	·	·	9
C=CCc1cc(Cl)ccc1OCCCNC(C)CC (stereo not drawn)	?	-6	-12	-23%	13µM*	?
COc1cc(OC)c(OC)cc1CNCCNC(=O)c1nonc1N	4%	0	-12	-6%	0%	-10
CCc1ccc(OCCCC(=O)Nc2nnc(C3CCCO3)s2)cc1 (stereo not drawn)	39%	-3	9	12µM*	16%	-20
O=C(NCC1CCCO1)c1cc(-c2ccccc2F)no1 (stereo not drawn)	114%	29*	91*	-16%	4%	118
Cc1ccc(NC(=O)c2cccc(S(=O)(=O)N3CCN(c4ccc(F)cc4)CC3)c2)nc1	?	18	18	?	?	-77*
CCCC(O)(CCC)C(=O)NN(C(=O)CCl)c1ccccc1	?	2	-7	-94%	?	-81*

Screens: PubChem, National Center for Advancing Translational Sciences (NCATS)
